# Bioassay records: PubChem BioAssay, National Center for Advancing Translational Sciences (NCATS)
# VACV mCherry inh – vaccinia inhibition (mCherry reporter); Vaccinia virus mCherry reporter infection, fluorescence; actives 0.63% (n = 310,000); Potency, µM (highest dose often 36.5 µM), inactives show at the highest dose activity change, negative = inhibition, usual class: inhibitors; calls by dose curve; tested in A549 cells; further: nearly all actives have a fitted effect of over 35% in size
# FMDV inh – foot and mouth disease virus antiviral activity; FMDV antiviral cell-based qHTS; Potency, µM (titrated, usually from 57.9 µM), for the others: at the top dose activity change, negative = inhibition, actives largely listed as inhibitors; actives 1.2% (n = 410,000); calls by dose curve; tested in HEK293T cells; further: read-out not given here; nearly all actives have a fitted effect of over 45% in size
# LASV entry inh – Lassa virus entry inhibition. Lassa virus pseudotype entry inhibition, cell reporter. Potency, µM (series often up to 37.9 µM), for the others: at the top dose activity change, negative = inhibition, actives largely listed as inhibitors. actives 1.2% (n = 300,000); calls by dose curve; tested in HEK293 cells; further: nearly all actives have a fitted effect of over 50% in size
# Vaccinia Venus – inhibitors of vaccinia virus (Venus reporter); Potency, µM (doses to about 36.5 µM), without a hit: at the highest dose activity change, negative = inhibition, usual class: inhibitors; actives 0.46% (n = 330,000); AID 720580; Vaccinia virus Venus reporter expression, fluorescence; calls by dose curve; tested in A549 cells; further: nearly all actives have a fitted effect of over 30% in size
# Sm TGR inh – S. mansoni TGR enzyme inhibition | purified TGR, DTNB reduction, TNB absorbance 405 nm | Potency, µM (top dose mostly 114 µM), for the others: top-dose activity change, negative = inhibition, usual class: inhibitors | actives 3% (n = 360,000) | AID 485364; active means well fitted inhibition curve with a large enough effect; inconclusive means small, poorly fitted or top-dose-only effect; inactive means no such curve, though single readings can be large or run the other way; further: nearly all actives have a fitted effect of over 60% in size
#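 First, TGR (20 nM dispensed) and NADPH were mixed with compound. Second, a 15 min room-temperature incubation followed. Third, further NADPH and then DTNB were added to start the reaction. Finally, TNB absorbance was monitored kinetically.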
# Marburg entry inh – Marburg virus entry inhibition | Marburg virus pseudotyped entry inhibition, cell reporter | AID 540276 | actives 1.8% (n = 300,000) | Potency, µM (series often up to 37.8 µM), for the others: at the top dose activity change, negative = inhibition, most hits filed as inhibitors; calls by dose curve; tested in HEK293 cells
# * marks the source's active call; other numbers are inactive results; i = inactive; ? = inconclusive; . = no result given; [ ] = dose if it differs, or a comment. A selection: hits, their analogues and other compounds. The true share with any hit is near 5.4%. On the % scale 0 is the no-effect control and ±100 the full control effect; potency means the concentration at half of the fitted maximal effect.
SMILES,VACV mCherry inh,FMDV inh,LASV entry inh,Vaccinia Venus,Sm TGR inh,Marburg entry inh
O=C(CSc1oc(-c2ccco2)nc1S(=O)(=O)c1ccccc1)NCC1CCCO1 (stereo not drawn),.,2%,22%,12%,16µM*,?
CCSc1ccccc1C(=O)N1CCN(c2nc3ccccc3s2)CC1,i[7.34 µM],?,-26%[46.1 µM],-16%[7.34 µM],-7%,.
COc1ccc(Br)cc1C(=O)NC(=S)Nc1ccc(Cl)c(C(=O)O)c1,i,0%,7%,-15%,-6%,7%
CC1(C)CC(=O)C(Sc2ccccc2)=C(O)C1,i,-14%,3%[46.1 µM],9%,10µM*,?
Cc1nc(-c2ccc(F)cc2)sc1CCNC(=O)c1ccccc1C(F)(F)F,-9%,7%,4%[46.1 µM],-1%,-9%,.
CCN(CC)CCNc1ncnc2c1sc1nc(N3CCCC3)c3c(c12)CC(C)(C)OC3,?,?,?,?,1%,?
CCCCC(=O)c1c(O)c2ccccc2oc1=O,.,11%,4%,-23%,-12%,0%
COc1ccc(C(=O)N(c2ccc(OC)cc2)S(=O)(=O)c2ccc3c(c2)n(C)c(=O)n3C)cc1,-1%,4%,?,3%,0%,?
Cc1ccc(C(=O)C[n+]2cccc3cccc(O)c32)cc1,-1%,.,.,3%,.,.
Cc1ccc(C23CC4CC(CC(CC(=O)N5CCOCC5)(C4)C2)C3)cc1,.,?,8.2µM*,.,-14%,?
Cc1ccc(CSc2ccc3nnc(-c4ccccn4)n3n2)cc1,-8%,?,-18%,-9%,-3%,-9%
COC(=O)c1ccccc1NC(=S)NC(=O)COc1ccccc1,.,-26%,3%,-12%,22µM*,23%
CS(=O)(=O)c1cc([N+](=O)[O-])c(Sc2nc3ccccc3[nH]2)c([N+](=O)[O-])c1,.,?,20%,.,1.4µM*,13µM*
O=C(Nc1nc(-c2ccco2)cs1)c1ccccc1,.,0%,?,-12%,-15%[11.4 µM],1%[46.1 µM]
COc1cccc(Cn2cccc(NC(=O)Nc3ccc(C#N)cc3)c2=O)c1,.,18µM*,?,.,14%,?
COc1cccc(CO[C@H]2C=C[C@@H](c3ccccc3)O[C@H]2CN=[N+]=[N-])c1,.,.,.,.,.,-17%[14.2 µM]
COc1ccc(N(C(=O)c2ccncc2)S(=O)(=O)c2cccc([N+](=O)[O-])c2)cc1,?,-4%,26%[46.1 µM],-12%,32µM*,-16%[46.1 µM]
CCc1nc2ccc(C(=O)NCCc3ccc(OC)c(OC)c3)cc2nc1CC,-10%,?,-22%[46.1 µM],-17%,-3%,.
COc1cc(C(=O)N/N=C/C23CC[C@@H](O)CC2(O)CC[C@@H]2[C@@H]3CCC3(C)C(C4=CC(=O)OC4)CCC23O)ccc1O (stereo partly drawn),10µM*,69%,?,?,-4%,?
CCCCCCN1C[C@@H](n2cc(-c3ccc(F)cc3)nn2)[C@H](O)C[C@H]1c1ccccc1,.,.,.,.,.,16µM*
CC1(CCl)N([O-])C2=C(CCCC2)[N+]1=O (stereo not drawn),?,-17%,1%[46.1 µM],?,40µM*,4%[46.1 µM]
O=C(Nc1ccc(F)cc1)c1ccc2c(=O)n3c(nc2c1)CCCCC3,-7%,-9%,4%[46.1 µM],-8%,4%,.
COc1cccc(C2CC(=O)N3CN(c4ccccc4F)CSC3=C2C#N)c1 (stereo not drawn),6%,-3%,.,7%,35µM*,.
O=[N+]([O-])c1ccccc1CCl,-3%,-19%,.,-8%,40µM*,.
O=C(C1CCCCC1)N1C[C@H](n2cc(-c3ccc(F)cc3)nn2)[C@@H](O)C[C@@H]1c1ccccc1,-25%,-6%,.,-10%,.,.
COC/C=C/C1=CC2=CC(=O)C(C)(OC(=O)c3cnc4ccccc4n3)C(=O)C2=CN1c1ccccc1 (stereo not drawn),?,-25%,.,-15%,22µM*,.
